# Compounds with a hit are over-represented: about 10% of the library has one in this group of screens.
# FLuc inh-1: inhibitors of firefly (Photinus pyralis) luciferase. P08659. purified P. pyralis luciferase, luminescence, biochemical. Potency, µM (titrated, usually from 115 µM), hits mostly inhibitors. actives 2.5% (n = 76,000); note: % is set by controls: 0 for no effect and ±100 for the full control effect; nearly all actives have a fitted effect of over 65% in size
#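 Inhibitors were tested against purified firefly luciferase in a biochemical, low-substrate format (both substrates at 10uM) and luminescence measured with a CCD imager.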
# GPT2 inh: GPT2 alanine aminotransferase inhibition. actives 0.25% (n = 100,000). Q8TD30. Potency, µM (doses to about 57.7 µM), for inactives: top-dose activity change, negative = inhibition, usual class: inhibitors. Recombinant GPT2, coupled pyruvate oxidase/HRP Amplex Red fluorescence. AID 1671188; note: % is set by controls: 0 for no effect and ±100 for the full control effect; nearly all actives have a fitted effect of over 60% in size
# Target sequence (Q8TD30 whole entry, looked up): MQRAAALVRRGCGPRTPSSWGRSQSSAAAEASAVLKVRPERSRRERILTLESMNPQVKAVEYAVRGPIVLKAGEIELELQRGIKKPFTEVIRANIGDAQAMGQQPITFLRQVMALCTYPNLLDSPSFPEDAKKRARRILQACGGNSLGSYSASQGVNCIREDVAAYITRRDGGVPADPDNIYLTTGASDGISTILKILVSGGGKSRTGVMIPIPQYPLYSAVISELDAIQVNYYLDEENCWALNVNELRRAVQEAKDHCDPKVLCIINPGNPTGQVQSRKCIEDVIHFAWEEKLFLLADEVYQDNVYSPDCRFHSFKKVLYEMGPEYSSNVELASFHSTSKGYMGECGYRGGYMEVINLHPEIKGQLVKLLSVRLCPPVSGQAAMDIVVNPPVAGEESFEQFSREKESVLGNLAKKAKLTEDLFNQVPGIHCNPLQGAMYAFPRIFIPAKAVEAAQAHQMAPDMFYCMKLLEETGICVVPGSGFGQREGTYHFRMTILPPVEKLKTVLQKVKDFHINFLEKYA
#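 GPT2 10ng/uL, a-KG 250uM, L-Ala 2mM, HEPES pH7.5 + 0.0001% Tween; 30 min RT. Then Amplex mix (PO/HRP/ThPP), 30 min RT dark, fluorescence. AOA 50uM used as positive control.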
# 3T3 cytotox: kills NIH 3T3 cells | NIH 3T3 viability, CellTiter-Glo ATP luminescence, 48-72 h | Potency, µM (series often up to 96.7 µM), for inactives: at the top dose activity change, negative = cytotoxicity, most hits filed as inhibitors | actives 4.3% (n = 94,000) | AID 1345082; note: % is set by controls: 0 for no effect and ±100 for the full control effect; nearly all actives have a fitted effect of over 55% in size
#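 Luminescent ATP readout (CellTiter-Glo, 10 min RT) after 48 or 72 hr compound exposure of NIH 3T3 cells seeded at 400 cells/well in 1536-well format; quantitative HTS.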
# NPR1 antag: antagonists of human natriuretic peptide receptor Npr1; Potency, µM (highest dose often 46.3 µM), without a hit: top-dose activity change, negative = inhibition, usual class: inhibitors; P16066; HEK293 hNpr1 GloSensor cGMP, ANP-stimulated luminescence; actives 1.6% (n = 76,000); calls by dose curve; note: % is set by controls: 0 for no effect and ±100 for the full control effect; nearly all actives have a fitted effect of over 60% in size
#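 Compound pre-incubated 30 min at room temperature on GloSensor-loaded HEK293 cells stably carrying hNpr1 and the pGS-40F cGMP biosensor. Stimulation uses hNppA at 0.1 nM final; luminescence is taken at baseline and 20 min post-agonist.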
# HEK cytotox: HEK 293 cell cytotoxicity; HEK 293 viability, ATP luminescence (CellTiter-Glo), 48-72 h; Potency, µM (series often up to 115 µM), for the others: at the highest dose activity change, negative = cytotoxicity, hits mostly inhibitors; actives 6.6% (n = 94,000); note: % is set by controls: 0 for no effect and ±100 for the full control effect; nearly all actives have a fitted effect of over 60% in size
#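 Pintool-delivered compounds were incubated with HEK 293 cells (250 cells/well) at 37 degree Celsius for 48 or 72 hr. ATP-dependent luminescence (CellTiter-Glo) then reported remaining viable cells.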
# FLuc SDR -ATP: firefly luciferase binding stabilization, ATP absent; Purified FLuc-C-HiBiT, Nano-Glo HiBiT luminescence, no ATP; actives 7.8% (n = 1,300); shares compounds with FLuc inh-1; Potency, µM (top dose mostly 32.7 µM), for the others: at the highest dose activation (signal gain), actives largely listed as activators; note: nearly all actives have a fitted effect of over 55% in size
# FLuc SDR ATP: firefly luciferase binding stabilization, ATP added | shares compounds with FLuc inh-1 | Potency, µM (top dose mostly 32.7 µM), for the others: at the top dose activation (gain of signal), usual class: activators | purified FLuc-C-HiBiT + ATP, HiBiT complementation luminescence | actives 8.7% (n = 1,300);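 note: signal reports ligand binding via conformational change of the enzyme rather than luciferase catalysis; % of control where 0% means no effect; nearly all actives have a fitted effect of over 55% in size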
# FLuc inh-2: inhibitors of firefly luciferase enzymatic activity; shares compounds with FLuc inh-1; purified FLuc-C-HiBiT enzyme, luciferin luminescence; Potency, µM (top dose mostly 32.7 µM), for inactives: at the top dose activity change, negative = inhibition, actives largely listed as inhibitors; actives 42% (n = 1,300); AID 1963320; note: % is set by controls: 0 for no effect and ±100 for the full control effect; nearly all actives have a fitted effect of over 70% in size
# Starred values were filed as active, the others as inactive; i = inactive; ? = inconclusive; / = not tested or not shown; [ ] = another dose, or the depositor's remark. Unless noted, calls come from the whole dose curve; as a rule, active = well fitted curve in the direction sought with a large enough effect; inconclusive = small, poorly fitted or top-dose-only effect, or another doubt; inactive = no such curve, though single readings can be large; an effect the other way counts as inactive or inconclusive. Potency is the fitted concentration of half-maximal effect.
SMILES,FLuc inh-1,GPT2 inh,3T3 cytotox,NPR1 antag,HEK cytotox,FLuc SDR -ATP,FLuc SDR ATP,FLuc inh-2
Cc1cc(C)n(-c2ccc(F)cc2CN2CCCC(CO)(Cc3ccccc3)C2)n1 (stereo not given),i,-14%,?,-9%,?,/,/,/
O=C(Cc1c(F)cccc1Cl)NC1CCN(c2cc(-c3ccc(F)cc3)[nH]n2)CC1,i,i,-23%,-21%,?,/,/,/
COc1ccc(C)cc1NC(=O)N1CCC(OC2CCN(S(C)(=O)=O)CC2)CC1,i,i,-15%,1%,-9%,/,/,/
Cc1ccc(C(=O)Nc2cccc(C(=O)O)c2)cc1,/,/,/,/,/,12µM*,0.05µM*,0.056µM*
O=C(c1n[nH]c(=O)c2ccccc12)N1CCC(Cc2noc(C3CCOCC3)n2)C1 (stereo not given),i,i,-11%,-3%,?,/,/,/
CN1CC2(CCN(c3nc(-c4ccccc4)no3)CC2)CC(c2ccccc2)C1=O (stereo not given),?,0%,?,-29%,?,/,/,/
COc1ccc(-c2nc(C)nc3c2CCN(C(=O)c2ccc4c(c2)OCO4)CC3)cc1,i,i,-26%,0%,?,/,/,/
O=C(c1ccc(Cl)cc1)N1CCOCC12CCN(CCc1ccccc1)CC2,i,-11%[88.5 µM],?,-19%[70.6 µM],?,/,/,/
Cc1ccc(NC(=O)N2CCC(CCNC(=O)C3CC3)CC2)cc1,10µM*,i,-19%,-5%,?,?,?,?
CSc1ccc(NC(=O)c2ccc3c(c2)N(C)C2CCCN2C3=O)cc1 (stereo not given),14µM*,i,-18%,-10%,?,9%,?,?
CS(=O)(=O)Nc1ccc(-c2nc3ccccc3s2)cc1,/,/,/,/,/,?,?,2.2µM*
O=C(NCCC1CCN(C(=O)Nc2ccc(F)cc2)CC1)c1ccc(F)cc1,?,-8%,-16%,-1%,2%,/,/,/
CC(C)NC(=O)c1cnc2n[nH]c(-c3ccccc3)c2n1,i,3%[88.5 µM],-28%[174 µM],-2%[70.6 µM],?,/,/,/
Cc1cccc(NC(=O)C2CCN(C(=O)c3ncn4c3COC(c3ccccc3)C4)CC2)c1 (stereo not given),3.2µM*,i,1%,-28%,5%,15%,2µM*,2.5µM*
Cc1ccc(C(=O)O)cc1Nc1nc2ccccc2n2nnnc12,/,/,/,/,/,13%,11%,?
O=C(Nc1cccc(-c2nc3ccccc3s2)c1)N1CCC(O)C1 (stereo not given),/,/,/,/,/,?,?,8.8µM*
COc1ccc(NC(=O)c2cn3cc(-c4ccccc4)sc3n2)cc1,/,2%,-29%,/,?,/,/,/
COc1ccc(N2CCN(C(=O)Cn3cccc3-c3nc(-c4ccc5c(c4)OCO5)no3)CC2)cc1,i,-7%,0%,-1%,1%,15%,12%,-3%
COc1ccccc1-c1nc2cc(NC(=O)c3ccccc3Cl)ccc2o1,/,/,/,/,/,16%,13%,?
O=C(Nc1ccc(-c2nc3ccccc3s2)cc1)c1c(F)c(F)c(F)c(F)c1F,/,/,/,/,/,13%,10%,5%
CCOc1cc(C(=O)NC2CCN(c3cc(-c4ccccc4)[nH]n3)C2)cc(OCC)c1OCC (stereo not given),i,-9%,?,3%,?,/,/,/
O=C(Nc1n[nH]c2cc(-c3ccccc3)ccc12)C1CC1,/,/,/,/,/,18%,11%,?

# High-throughput results from PubChem.
